Data on 107 compounds can be found in ChEMBL document CHEMBL4513216, “Probing the Open Global Health Chemical Diversity Library for Multistage-Active Starting Points for Next-Generation Antimalarials” (ACS Infect Dis, 2020).

About 8,600 (12%) of roughly 69,000 compounds showed an effect of 50% or more. For the sample, strong results were picked, then their nearest neighbours and some compounds at random.

This assay deals with Plasmodium berghei. As to the kind of experiment: Screen against P. berghei liver stage (PbLuc), transformed with Luciferase, at 10uM. Format: functional, HepG2. Conditions: tested at 10 uM.
With `CCc1c(C)[nH]c2cc(C3CCN(Cc4ccncc4C)C3)nn2c1=O` (configuration not stated), the INHIBITION is given as 38.8%.
Consider `Cc1ccnn1CCCNC(=O)C1CCN(S(C)(=O)=O)CC1`, for which the INHIBITION was 77.7%.
With `CC(C)(C)c1nc(CN2CCc3onc(-c4cccc(F)c4)c3C2)no1`, the INHIBITION was determined as 67.7%.
In the case of `CC(=O)Nc1nc(C(=O)NC(C)c2ccc(F)cc2)cs1` (configuration not stated) it was -45.2%; in that of `Cn1nc2c(cc1=O)CN(Cc1nc(N)c3ccccc3n1)CC2`, 57.7%; in that of `COCC(=O)N1CCC(O)(CN2CCN(c3ccccc3)CC2)C1` (configuration not stated), 39.7%.
As for `Cn1nc2c(cc1=O)CN(c1nc3ccccc3s1)CC2`, the figure is -80.7%; as for `NC(=O)C(NCc1nn(-c2ccccc2)c2c1CCC2)c1ccccc1` (configuration not stated), 8.15%; as for `OC1CCN(Cc2ccc(CNc3ccc(Cl)cn3)cc2)CC1`, 54.3%.
With `O=C(NS(=O)(=O)Cc1ccc(F)cc1)C1CCc2ccccc21` (configuration not stated), the INHIBITION came to 11.7%.
For the compound `CC(NC(=O)CSCC#N)c1ccccc1` (configuration not stated), the INHIBITION is given as 55.5%.
With `O=C(CCC1CCCO1)NCc1ccccc1Cn1cncn1` (configuration not stated), the INHIBITION was 34.7%.
`CC(C)c1nc(CN2CCCN(c3nccs3)CC2)no1`: the INHIBITION is given as 25.4%.
In the case of `Cc1ccc(S(=O)(=O)NCC2COCc3c(C)nnn3C2)cc1F` (configuration not stated) it was 24.5%.
In the case of `CC(C)n1ccnc1CNC(=O)c1cccc(CCC(C)(C)O)c1` it was 54.5%.
In the case of `COCCCn1ccc(NS(=O)(=O)c2cc(F)c(C)cc2F)n1` it was 23.1%.
For the compound `CS(=O)(=O)N1CCC(Oc2ccc(C(=O)N3CCSCC3)cc2Cl)CC1`, the INHIBITION worked out at 63.3%.
For the compound `CN(C)C(=O)c1ccn(COc2ccccc2Cl)n1`, the INHIBITION is on record as -28%.
In the case of `CCN1CC2(CC1=O)CN(Cc1ccncc1)CCN(C(=O)C(C)C)C2` (configuration not stated) it was 38.5%.
As to `CS(=O)(=O)N1CCO[C@@H]2CN(Cc3ccc(F)cc3)C[C@@H]2C1`, the INHIBITION was found to be 61.9%.
`Cc1nc(CN(C)C2CCN(Cc3ccc(C(N)=O)cc3)C2)no1` (configuration not stated): the INHIBITION was found to be -27.8%.
As for `Cc1ccc(NC2CCN(C(=O)c3ccc(C(N)=O)s3)CC2)nn1`, the figure is 42%; as for `COC(=O)[C@@H]1CCCN1C(=O)c1cn(C/C=C/c2ccccc2)nn1`, 52.6%; as for `Cc1cc(C)cc(N2CCN(Cc3cccnc3)CC2=O)c1`, 41.5%.
As for `Cc1oc(-c2ccco2)nc1CNC1CCCN(c2cccnn2)C1` (configuration not stated), the figure is -21.55%; as for `c1ccc(N2CCCC3(COCCN(c4nccs4)C3)C2)nc1` (configuration not stated), 68.5%; as for `O=C(c1[nH]nc(C2CC2)c1Cl)N1CCN(S(=O)(=O)c2ccccc2)CC1`, 77.6%.
In the case of `O=C(Cc1ccc2c(c1)CCO2)N1CCN(c2ccncc2)CC1` it was 15.3%.
Consider `COc1ccc(C(=O)N2CCOCC(CO)C2)cc1N1CCOCC1` (configuration not stated), for which the INHIBITION is reported as 49.9%.
Consider `O=C([C@@H]1CN(Cc2nccs2)C[C@H]2OCC[C@H]21)N1CCOCC1`, for which the INHIBITION is recorded as 14%.
As for `Cc1cc(C(=O)N2CCN(c3nc4c(C)cccc4s3)CC2)no1`, the figure is 24.7%; as for `O=C1CC(c2cccnc2)c2c(c(C(=O)O)cn2-c2ccc(Cl)cc2)N1` (configuration not stated), 20%; as for `O=C(c1cccc(O)n1)N1CCC(O)(CN2CCC(F)(F)CC2)C1` (configuration not stated), -21.6%.
For `CCc1noc(C(C)N2CCN(c3ncnc4sccc34)CC2)n1` (configuration not stated), the INHIBITION worked out at 61.7%.
As for `CC(C)C1Nc2ccccc2C(=O)N1CC(=O)Nc1nc2c(s1)CCC2` (configuration not stated), the figure is 16.5%; as for `Cn1ccc(NC(=O)CN2C[C@@H]3CC[C@H]2CN(S(C)(=O)=O)C3)n1`, 53.3%.
In the case of `CC(C(N)=O)N1CCc2onc(-c3cccc(F)c3)c2C1` (configuration not stated) it was 18.2%; in that of `COc1ccc(CN2CC(O)CN(C(=O)CC(C)C)CC2=O)cc1` (configuration not stated), 19.2%; in that of `CN(CC1CC1)S(=O)(=O)c1ccc(C(F)(F)F)cc1C#N`, 47.2%.
Take `CC(C)(CNC(=O)COc1cccc(F)c1)C(N)=O`: the INHIBITION is 46.75%.
As for `COc1ccc(-c2cccc3c2OC(CN)C3)cc1F` (configuration not stated), the figure is 47.1%.
In the case of `COc1cccc2sc(N3CCN(C(=O)c4cc(C)on4)CC3)nc12`, the INHIBITION is recorded as 17.1%.
In the case of `CC(C)c1n[nH]c(C2CN(C(=O)c3cc(C4CC4)[nH]n3)CCO2)n1` (configuration not stated) it was -20.2%; in that of `COCC(=O)NC1CC2(CCN(CCN(C)C)CC2)c2ccccc21` (configuration not stated), 53.9%.
With `O=C(C1CCOCC1)N1CCC2(CC1)CN(c1ccsc1)C(=O)CO2`, the INHIBITION stood at 74.2%.
As for `CCS(=O)(=O)N1C[C@H]2CCC[C@@]2(COc2ccccn2)C1`, the figure is -23.7%; as for `O=S(=O)(CCN1CCN(c2ccccc2O)CC1)c1ccc(Cl)cc1`, -36.3%.
In the case of `CCc1cnc(CN2CCC(O)(c3cc(OC)cc(OC)c3)CC2)o1`, the INHIBITION was 11.3%.
For `O=C(CC1CCCCC1)NC1CCCc2nc(N3CCOCC3)ncc21` (configuration not stated), the INHIBITION was found to be 25.6%.
As for `CC(C)CN1CC2(CCN(C(=O)c3cn4cccnc4n3)CC2)CC1=O`, the figure is -13.6%; as for `Cc1nnc(CCNC(=O)Nc2ccc(S(C)(=O)=O)cc2)[nH]1`, -30%.
On to `O=S(=O)(CC1CCOCC1)NCc1ncc(-c2ccccc2)o1`, for which the INHIBITION was found to be 40.6%.
For the compound `Cc1ccc(CN2CCC[C@@H]3CN(C(=O)c4ccco4)C[C@@H]32)o1`, the INHIBITION is -2.35%.
Take `CC(=O)NCC1CCN(C(=O)NCCOc2ccc3c(c2)CCC3)CC1`: the INHIBITION worked out at 25.1%.
Consider `CC(C)Cc1nc(CN2CCOC(Cn3cccn3)C2)no1` (configuration not stated), for which the INHIBITION is 28.8%.
Take `Cc1ccc2c(c1)OCCN2C(=O)c1ccc(=O)n(C)c1`: the INHIBITION is reported as 8.48%.
As for `CCCNC(=O)c1ccc(NC(=O)c2cccc(OCC)c2)cc1`, the figure is 23.5%; as for `CC(C)Cn1ncc(C(=O)NS(=O)(=O)C2CCCC2)c1C1CC1`, 58.8%; as for `CC1(C(N)=O)CN(CC2CCC2)CCO1` (configuration not stated), -1.75%.
In the case of `COCCn1cc(C(=O)NC2CCS(=O)(=O)C2)c2ccccc2c1=O` (configuration not stated) it was 42.8%; in that of `O=C(CC1CCCC1)NCCn1ccc(-c2ccncc2)n1`, 36.3%; in that of `NC(=O)COc1cccc(CN2CCc3cncnc3C2)c1`, 11.2%.
As for `CNc1nccc(C2CCCCN2Cc2cnn3cccnc23)n1` (configuration not stated), the figure is -7.66%; as for `CNC(=O)CN1CC[C@H]2CN(C(=O)c3ccccc3F)C[C@H]2C1`, 19.4%.
Consider `c1cncc(CN2CC[C@H]3O[C@@H](COCC4CCOCC4)CC[C@H]32)c1`, for which the INHIBITION is given as 33.4%.
As to `CC(Nc1nc2c(cnn2C)c(=O)[nH]1)c1ccc(F)cc1` (configuration not stated), the INHIBITION is 23.1%.
As for `CC(C)(C)Nc1c(C2CCCN(C(=O)C3CC3)C2)nc2ccccn12` (configuration not stated), the figure is 14.05%; as for `Cc1ccc(OCc2ccc(C(=O)O)s2)cc1C`, -32.9%.
In the case of `CC(C)Cc1cc(C(=O)NCCc2nnc(N)s2)n(C)n1` it was -24.7%.
As for `O=C(Nc1ccc(CC(=O)N2CCCC2)cc1)NC1CC1`, the figure is 36.2%; as for `CC(=O)N1CCO[C@@H]2CN(C(=O)c3ccc4ccccc4c3)CC[C@@H]2C1`, -57.1%; as for `c1ccc(-c2cc(CN3CCc4cncnc4C3)on2)cc1`, -28%.
With `O=C(NC[C@@H]1C[C@@H]2CN(C(=O)CO)C[C@H]2O1)c1ccsc1`, the INHIBITION came to 52.1%.
In the case of `COCC1CN(Cc2cc(C)on2)Cc2cnn(C)c21` (configuration not stated) it was -13.7%; in that of `Cc1nc(CN2CCN(C(=O)CCc3ccco3)CC2)cs1`, 42.9%; in that of `c1cc(N2CCC(CN3CCOCC3)CC2)c2sccc2n1`, 73.8%.
Regarding `CC(C)[C@H](NC(=O)N1CCC(Cc2ccccc2)CC1)C(=O)O`, the INHIBITION worked out at 31.3%.
For `CC(=O)N1CCOCC2(C1)CN(S(C)(=O)=O)CCO2` (configuration not stated), the INHIBITION stood at 18.7%.
In the case of `O=C(NCC(=O)N1CCc2ccccc2C1)c1ccoc1` it was 26.3%; in that of `c1cnc(N2CCCC3(CCN(c4ncccn4)C3)C2)nc1` (configuration not stated), 44.8%.
Turning to `CCc1nc(C2CCCN2Cc2ccn(C)c(=O)c2)no1` (configuration not stated), the INHIBITION is on record as 21.255%.
In the case of `COc1cc(CNCCc2nc(C)cs2)cc2c1OCCO2` it was 31%.
In the case of `c1cc(CN2CCCn3nnc(COCC4CC4)c3C2)ccn1` it was 42.1%.
As for `Cc1cnn(CCNCc2cccc(C#N)c2)c1`, the figure is 32.2%; as for `CC(Cc1ccc(C(F)(F)F)cc1)C(=O)N1CCCS1(=O)=O` (configuration not stated), -33.4%; as for `Clc1ccccc1C1(c2ccnc(C3CC3)n2)CCNCC1`, 44.1%.
On to `CN(Cc1cccc2ncccc12)C(=O)CCn1ccc(=O)[nH]c1=O`, for which the INHIBITION is given as 30.9%.
In the case of `O=C(NCc1ccccc1F)N1CCCCC1C1OCCO1` (configuration not stated) it was -6.88%; in that of `Cc1ccn(-c2ccc(N3CCCN(Cc4ccccc4)CC3)nn2)n1`, 6.39%.
As to `Cc1cc(-c2cnc(N3CCCC(C)C3)nc2C(C)C)on1` (configuration not stated), the INHIBITION is 26.3%.
As for `CN1CCNC(=O)C12CCN(C(=O)c1ccc3[nH]c(=O)[nH]c3c1)CC2`, the figure is 38.2%; as for `CCn1nc(C)c(C(=O)N2C[C@@H](CN(C)CCOC)[C@@H](CO)C2)c1C`, 20%.
As for `Cc1cc(C(N)=O)ccc1NC(=O)c1nc(N2CCCCC2)ncc1Cl`, the figure is 49.3%; as for `Cn1ccnc1-c1cnn(CC(=O)Nc2ccnn2C)c1`, 62.4%.
Take `COc1ccccc1OCc1cc(C(=O)N2CC(O)C2)n[nH]1`: the INHIBITION is -34.5%.
As for `COc1c(C2CCCN2Cc2cccc(C(N)=O)c2)c(C)nn1C` (configuration not stated), the figure is -11.4%; as for `Cc1cnc2n(c1=O)C(CC(=O)NCc1cccs1)CS2` (configuration not stated), 6.09%; as for `Fc1ccc(CN2CCCC3(COCCN(Cc4c[nH]nn4)C3)C2)cc1` (configuration not stated), 61.5%.
For `CN(Cc1cccc(F)c1)C(=O)CN1CCOC(Cn2cccn2)C1` (configuration not stated), the INHIBITION was -14.8%.
As for `Nc1nc(N2CCCCCC2)ncc1C(=O)NCc1ccc(F)c(Cl)c1`, the figure is 43.8%.
Turning to `CN1CCCN(C(=O)c2cnsn2)c2cc(F)ccc21`, the INHIBITION turned out to be 7.77%.
As for `CNc1cccc(CC2COCCN(C(=O)c3cncs3)C2)n1` (configuration not stated), the INHIBITION is recorded as 16.35%.
On to `CC1CN(C(=O)c2cscn2)c2ccccc2S1` (configuration not stated), for which the INHIBITION amounted to 63.7%.
In the case of `CC(C)c1nc(C2CCCN(C(=O)c3cccc4c3OCO4)C2)no1` (configuration not stated) it was 42%.
Take `CC(C)CN(Cc1ccccn1)Cc1ccccc1C(=O)O`: the INHIBITION turned out to be 38.6%.
As for `COc1ccccc1C(C)(C)NC(=O)NCCC(=O)NC1CCCC1`, the figure is 19.7%.
Take `CC(=O)N(C)C1CCC2(CC1)CNC(=O)c1cc(C)ccc1O2` (configuration not stated): the INHIBITION was determined as -20.2%.
